In US5750335, “Screening for genetic variation” (Massachusetts Institute of Technology):

Each sequence was assayed against T1, MutS (Salmonella typhimurium, UniProt P0A1Y0 P0A1Y0:1-855) (assay: pulldown; homoduplex control precipitated 53 fold less; 5 mM MgCl2, on ice, competitor DNA). Conditions: tags: none (overproduced from pGW1825); chain copies: 2; label: 32P on DG6R; fully matched homoduplex; second strand (DG5) copied as printed, pairs with DG6R only if read 3'-5' relative to it; dsDNA, one strand shown.
T1 sequence: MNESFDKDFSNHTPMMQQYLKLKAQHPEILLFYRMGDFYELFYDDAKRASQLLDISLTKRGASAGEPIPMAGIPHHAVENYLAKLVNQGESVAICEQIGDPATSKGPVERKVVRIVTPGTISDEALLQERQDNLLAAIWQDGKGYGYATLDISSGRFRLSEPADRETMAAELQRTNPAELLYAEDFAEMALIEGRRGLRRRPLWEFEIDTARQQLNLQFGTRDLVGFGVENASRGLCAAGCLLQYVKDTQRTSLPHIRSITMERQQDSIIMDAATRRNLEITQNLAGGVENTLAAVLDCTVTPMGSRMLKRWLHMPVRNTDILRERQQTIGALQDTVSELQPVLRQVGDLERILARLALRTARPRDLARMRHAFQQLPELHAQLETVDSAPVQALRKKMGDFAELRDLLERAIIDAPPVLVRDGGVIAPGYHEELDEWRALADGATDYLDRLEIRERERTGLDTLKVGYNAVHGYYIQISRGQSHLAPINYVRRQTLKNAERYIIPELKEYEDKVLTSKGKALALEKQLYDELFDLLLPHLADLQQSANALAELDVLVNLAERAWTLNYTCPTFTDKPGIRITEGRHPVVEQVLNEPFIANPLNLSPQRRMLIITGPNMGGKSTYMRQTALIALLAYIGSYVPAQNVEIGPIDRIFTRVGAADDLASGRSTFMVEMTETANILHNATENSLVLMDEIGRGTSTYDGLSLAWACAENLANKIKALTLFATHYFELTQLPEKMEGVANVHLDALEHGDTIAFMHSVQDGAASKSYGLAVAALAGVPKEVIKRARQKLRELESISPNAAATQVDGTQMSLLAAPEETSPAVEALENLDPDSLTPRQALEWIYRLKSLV
Description: Affinity fractionation of heteroduplex nucleic acid was performed as follows. Two binding reactions were incubated on ice for 30 minutes, one containing heteroduplex nucleic acid and a control containing homoduplex DNA. The heteroduplex reaction contained 14.5 pMol of MutS, 200 fmol of DG-4/6 Het, and 2 ug of competitor nucleic acid in a total volume of 20 ul. The control reaction contained 14.5 pmol of MutS, 200 fmol of DG-5/6 Hom, and 2 ug of competitor nucleic acid in a total volume of 20 ul. After 30 minutes on ice, 5 ul of anti-MutS antibody was added to each binding reaction, and the result was incubated on ice for 60 minutes. 10 ul of Staphylococcus aureus cells that had been washed twice in assay buffer were added to both binding reactions (see McKay, 1981, supra) and the result was incubated on ice for an additional 30 minutes. Both reactions were then spun in a microfuge for 3 minutes at 4° C. and the pellet was washed 8 times in assay buffer.
In the case of GATCCGTCGACCTGCA, the binding signal is reported as 1 fold (reference).
